{"source": "PubChem BioAssay (EPA / NIEHS)", "note": "Active and inactive are the calls of the source. How the source made its calls: active means hit-call score of the fitted dose curve at least 0.9, where 1 is the maximum; inactive means score below 0.9."}
{"experiment": "APR_HepG2_MicrotubuleCSK_24hr: Apredica 24-hour HepG2 Assay for Microtubule CSK Stabilty (AID 2282909)", "details": "HepG2 microtubule cytoskeleton imaging, actives raise or lower the signal", "how_it_was_run": "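Fixed HepG2 cells were stained for alpha-tubulin and imaged after 24 hr exposure to ten concentrations spanning 0.39–200 uM in 0.5% DMSO. Signal change was fitted in both directions relative to DMSO; taxol was the positive control.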"}
{"smiles": "O=[N+]([O-])c1ccc(Oc2ccc(Cl)cc2Cl)cc1", "outcome": "inactive"}
{"smiles": "Cn1cc(-c2ccccc2)c(=O)c(-c2cccc(C(F)(F)F)c2)c1", "outcome": "inactive"}
{"smiles": "CN(C)c1ccccc1", "outcome": "inactive"}
{"smiles": "Oc1ccccc1Cl", "outcome": "inactive"}
{"smiles": "C=CCc1ccc2c(c1)OCO2", "outcome": "inactive"}
{"smiles": "CCCCCCCCCCCCCN1CC(C)OC(C)C1", "note": "(configuration not stated)", "AC50": "166 µM (active)"}
{"smiles": "Nc1cc(Cl)cc(C(=O)O)c1Cl", "outcome": "inactive"}
{"smiles": "Nc1ccc(Cl)cc1N", "outcome": "inactive"}
{"smiles": "CC(C)N(Cc1ccccc1)C(=O)C(C)(C)C", "outcome": "inactive"}
{"smiles": "ClCCOCCCl", "outcome": "inactive"}
{"smiles": "CO[C@@H]1[C@H](OC(=O)NC(=O)CCl)CC[C@]2(CO2)[C@H]1[C@@]1(C)O[C@@H]1CC=C(C)C", "outcome": "inactive"}
{"smiles": "CCOc1cccc(C2(N3CCN(c4ccccc4)CC3)CCC(C)CC2)c1", "note": "(configuration not stated)", "outcome": "inactive"}
{"smiles": "CCC12COCN1COC2", "outcome": "inactive"}
{"smiles": "CS(=O)(=O)NC(=O)c1cc(Oc2ccc(C(F)(F)F)cc2Cl)ccc1[N+](=O)[O-]", "outcome": "inactive"}
{"smiles": "ClC1=C(Cl)C2(Cl)C3C(Cl)C=CC3C1(Cl)C2(Cl)Cl", "note": "(configuration not stated)", "AC50": "68.7 µM (active)"}
{"smiles": "Cc1ccc([N+](=O)[O-])cc1", "outcome": "inactive"}
{"smiles": "O=C(N[C@H](c1ccccc1)[C@@H]1CN2CCC1CC2)c1c(Cl)ccc(C(F)(F)F)c1Cl", "outcome": "inactive"}
{"smiles": "CCCCOC(=O)c1ccccc1C(=O)OCc1ccccc1", "outcome": "inactive"}
{"smiles": "O=C1CCCO1", "outcome": "inactive"}
{"smiles": "c1ccc(N=Nc2ccccc2)cc1", "outcome": "inactive"}
{"smiles": "CN(C)[C@@H]1C(=O)C(C(N)=O)=C(O)[C@@]2(O)C(=O)C3=C(O)c4c(O)cccc4[C@@](C)(O)[C@H]3C[C@@H]12", "outcome": "inactive"}
{"smiles": "CCC(C)c1ccc(O)cc1", "note": "(configuration not stated)", "outcome": "inactive"}
